The list is not random: actives were taken first. Their share in the collection is about 6.5%.
MARV entry inh: blocks Marburg virus binding to or entry into cells | Marburg virus pseudotyped entry inhibition, cell reporter | 300,000 compounds, 1.8% hits | Potency, µM (doses to about 37.8 µM), for inactives: at the top dose activity change, negative = inhibition, hits mostly inhibitors; calls by dose curve; tested in HEK293 cells; further: potency means the concentration at half of the fitted maximal effect
HCMV antiviral: human cytomegalovirus inhibition. HFF cells, HCMV-luciferase reporter, 72 h; hits give low values. activity change, negative = inhibition, % at 57.5 µM. 410,000 compounds, 4.5% hits; in the data active means activity change below about -60%; inconclusive means no clear call, values can overlap the other calls; inactive means above about -39%
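Screen run at 2 compound doses on HFFs infected with reporter HCMV, MOI 1 PFU/cell. Luciferase activity from cell lysates at 72 h post infection gave inhibition relative to buffer-only and Salinomycin wells.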
FMDV inh: antivirals against foot and mouth disease virus; FMDV antiviral cell-based qHTS; 410,000 compounds, 1.2% hits; Potency, µM (highest dose often 57.9 µM), for inactives: top-dose activity change, negative = inhibition, usual class: inhibitors; AID 1159524; calls by dose curve; tested in HEK293T cells; further: read-out not given here; potency means the concentration at half of the fitted maximal effect; nearly all actives have a fitted effect of over 45% in size
VACV mCherry inh: inhibitors of vaccinia virus infection (mCherry reporter signal) | Vaccinia virus mCherry reporter infection, fluorescence | Potency, µM (top dose mostly 36.5 µM), without a hit: at the top dose activity change, negative = inhibition, usual class: inhibitors | 310,000 compounds, 0.63% hits | AID 720579; calls by dose curve; tested in A549 cells; further: potency means the concentration at half of the fitted maximal effect; nearly all actives have a fitted effect of over 35% in size
VACV Venus inh: vaccinia inhibition (Venus reporter); Potency, µM (top dose mostly 36.5 µM), for the others: top-dose activity change, negative = inhibition, usual class: inhibitors; AID 720580; 330,000 compounds, 0.46% hits; Vaccinia virus Venus reporter expression, fluorescence; calls by dose curve; tested in A549 cells; further: potency means the concentration at half of the fitted maximal effect; nearly all actives have a fitted effect of over 30% in size
LASV entry inh: blocks Lassa virus binding to or entry into cells; Lassa virus pseudotype entry inhibition, cell reporter; Potency, µM (top dose mostly 37.9 µM), for the others: at the highest dose activity change, negative = inhibition, actives largely listed as inhibitors; 300,000 compounds, 1.2% hits; AID 540256; calls by dose curve; tested in HEK293 cells; further: potency means the concentration at half of the fitted maximal effect; nearly all actives have a fitted effect of over 50% in size
* hit, by the source's call; i = inactive; ? = inconclusive; nt = no result shown; ! = not active in a repeat; [ ] = remark or other dose. On the % scale 0 is the no-effect control and ±100 the full control effect.

SMILES	MARV entry inh	HCMV antiviral	FMDV inh	VACV mCherry inh	VACV Venus inh	LASV entry inh
COc1ccc(CNCc2c(C(=O)O)c(C)n(Cc3ccccc3C)c2C)c(OC)c1	-15%[46.1 µM]	84	36%	-18%[7.34 µM]	-8%[7.34 µM]	-12%[46.1 µM]
C=CCOC(=O)C(C(C)=O)[C@@H](NC(=O)OC)c1cccs1 (some centres undefined)	-6%[14.2 µM]	nt	nt	nt	nt	nt
COc1ccc(-c2cn(-c3ccc(Br)cc3)c3[n+]2CCS3)cc1	-25%	-90*	?	-10%	-18%	-5%
O=C(NCc1ccncc1)c1ccc(Oc2ccccc2)cc1	13%[46.1 µM]	-18	-15%	-20%	-9%	-17%
COC(=O)c1c(OCCN2CCCCC2)cc(=O)n2c1CCN(Cc1cccc3nccnc13)CC2	nt	nt	2%	i	-15%	nt
COc1ccc(S(=O)(=O)N2CCC(O)(c3ccc(Cl)cc3)CC2)cc1OC	?	-73*	?	i	-12%	?
Cc1cccc2c1NC1(CCCC1)CC2C (centres undefined)	nt	-63*	-24%	nt	nt	nt
Cc1ccc(NC(=O)C2CCCN2S(=O)(=O)c2ccc3c(c2)CCCC(=O)N3)cc1C (centres undefined)	nt	-25	-28%	?	-24%	-1%[46.1 µM]
Cc1ccc(-c2cc(C(=O)Nc3cc(C)on3)c3ccccc3n2)c(C)c1	0%	-33	-21%	-2%	-7%	-16%
O=[N+]([O-])c1ccc(N2CCOCC2)c2c1no[n+]2[O-]	nt	-101*	10µM*	?	55%	nt
COC(=O)c1ccc(CN=C(NS(=O)(=O)c2ccccc2)c2ccccc2)cc1	nt	7	24%	nt	nt	nt
Cc1ccc(Nc2nc(C)c(NC(=O)c3ccc(C)cc3)c(Nc3ccc(C)cc3)n2)cc1	?	-63*	-26%	-20%	-13%	-21%[46.1 µM]
COc1ccccc1C(=O)Nc1ccc2nc3n(c(=O)c2c1)CCCC3	nt	?	13%	nt	nt	nt
Cc1ccc2c(Cl)cc(Cl)c(O)c2n1	11µM*	-75*	10µM*!	?	?	?
Cc1cccc(-c2nc3c(NCc4cccc(N(C)C)c4)nccc3[nH]2)c1	nt	14	nt	nt	nt	nt
COc1cccc(-c2nc(NC3CCNCC3)c3ccccc3n2)c1	nt	nt	-14%	nt	nt	nt
Cc1cc(C)c2ccccc2n1	nt	nt	nt	-15%	-13%	nt
CN(C)c1ccc(NC2=C(Cl)C(=O)c3ccccc3C2=O)cc1	?	-97*	?	?	11µM*	?
COc1cc2c(cc1OC)C(c1cc(-c3cc(Cl)ccc3Cl)oc1C)=NCC2	nt	nt	nt	1%	-9%	nt
CCN(CC)S(=O)(=O)c1cc(NC(=O)c2cc([N+](=O)[O-])ccc2N2CCOCC2)ccc1C	18µM*	?	-19%	-1%	-18%	?
CCOC(=O)N[C@H](O)C(=O)c1cccs1	-9%	nt	nt	nt	nt	nt
CCNC(=S)NS(=O)(=O)c1ccc(CC)cc1	?	-95*	21%	nt	nt	0%
CCOC(=O)C1CCN(Cc2c(F)cccc2Cl)CC1	-5%	42	8%	0%	-8%	?
Cc1noc(/C=C/N(C)C)c1S(=O)(=O)N1CCC(C(=O)O)CC1	nt	-69*	-15%	45%	2%	nt
Cc1ccc(NC(=S)NC(=O)/C=C/c2ccco2)c(O)c1	-18%[46.1 µM]	-64*	?	-28%	-1%	-23%[46.1 µM]
CCc1ccc(S(=O)(=O)NCc2csc(-c3ccccc3)n2)s1	-1%	20	5%	nt	-26%	-19%
CCOC(=O)OC[C@H]1O[C@H](c2ccc(C(C)=O)cc2)C=C[C@@H]1Oc1ccc(-c2ccccc2)cc1	3%[14.2 µM]	nt	nt	nt	nt	nt
CCN(CC)S(=O)(=O)c1cc(NC(=O)CCc2c(C)noc2C)ccc1C	?	16	-16%	i	-12%	-15%[46.1 µM]
